Source: PubChem BioAssay
Giardia FBPA inh: qHTS Assay for Inhibitors of Fructose-1,6-bisphosphate Aldolase from Giardia Lamblia | A8B2U2 | purified Giardia FBPA | Potency, µM (titrated, usually from 59.6 µM), inactives show at the highest dose activity, negative = inhibition, usual class: inhibitors | 0.71% of 290,000 active; further: potency means the concentration at half of the fitted maximal effect; on the % scale 0 is the no-effect control and ±100 the full control effect; nearly all actives have a fitted effect of over 55% in size
Target sequence (A8B2U2 whole entry, looked up): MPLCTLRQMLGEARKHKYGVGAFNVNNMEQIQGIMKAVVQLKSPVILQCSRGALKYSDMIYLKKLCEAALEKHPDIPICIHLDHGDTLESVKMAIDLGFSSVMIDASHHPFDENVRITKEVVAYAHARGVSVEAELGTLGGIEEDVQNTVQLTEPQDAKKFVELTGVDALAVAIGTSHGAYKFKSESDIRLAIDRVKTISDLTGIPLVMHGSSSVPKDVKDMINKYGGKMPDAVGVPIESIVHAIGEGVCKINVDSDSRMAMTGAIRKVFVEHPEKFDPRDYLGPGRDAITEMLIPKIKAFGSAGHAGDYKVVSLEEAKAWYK
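40 nM FBPA preincubated 10 min at RT with compound (up to 57.5 uM final), then substrate plus GAPDH/TPI/NAD/arsenate coupling and diaphorase/resazurin added. Fluorescence read after 20 min at RT, 525/598 nm.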
Pf growth 48h: Primary qHTS for delayed death inhibitors of the malarial parasite plastid, 48 hour incubation | P. falciparum luciferase growth in erythrocytes, 48 h | AID 504832, 2011 | Potency, µM (highest dose often 28.7 µM), for the others: at the highest dose activity change, negative = inhibition, hits mostly inhibitors | 5.9% of 310,000 active; further: potency means the concentration at half of the fitted maximal effect; on the % scale 0 is the no-effect control and ±100 the full control effect
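Read-out is firefly luciferase luminescence from an integrated reporter in P. falciparum, so falling signal marks reduced parasite growth. Infected erythrocytes were at 2% hematocrit and 0.1% parasitemia (final) in Albumax-supplemented RPMI 1640.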
Cycloheximide cs: Cycloheximide Counterscreen for Small Molecule Inhibitors of Shiga Toxin | cell reporter, cycloheximide protein synthesis inhibition counterscreen | max response, % | 12% of 300,000 active; in the data active means max response mostly above about 13%, no sharp cut-off; inactive means mostly below about 14%; further: read at 38.3 µM for the half of the compounds with a filed dose; 0% is about no effect
Shiga inhibitor: A qHTS for Small Molecule Inhibitors of Shiga Toxin. Vero cells, Shiga toxin protein synthesis inhibition reporter. inhibition, % at 38.7 µM. 9.2% of 290,000 active; in the data active means inhibition mostly above about 28%, no sharp cut-off; inactive means mostly below about 43%; further: 0% is about no effect
NS1 function inh: qHTS Assay for Inhibitors of Influenza NS1 Protein Function; Potency, µM (titrated, usually from 46.1 µM), inactives show top-dose activity, positive = more growth; 0.4% of 270,000 active; AID 2326, 2010; calls by dose curve; further: potency means the concentration at half of the fitted maximal effect; actives are rising curves; nearly all actives have a fitted effect of over 50% in size
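A cell-based growth assay was used: compounds that relieve NS1-induced slow growth of budding yeast raise OD600. Assay medium was yeast nitrogen base with ammonium sulphate and -URA supplement, pH 6.0, with 2% galactose.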
Pf growth 96h: Primary qHTS for delayed death inhibitors of the malarial parasite plastid, 96 hour incubation. P. falciparum luciferase reporter growth, 96 h. Potency, µM (highest dose often 28.7 µM), for the others: at the top dose activity change, negative = inhibition, usual class: inhibitors. 6.9% of 320,000 active; further: potency means the concentration at half of the fitted maximal effect; on the % scale 0 is the no-effect control and ±100 the full control effect
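96 h incubation, 37 C, 5% CO2, of luciferase-reporter P. falciparum-infected RBCs (2% hematocrit, 0.05% parasitemia final) with test compounds; endpoint luminescence.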
Numbers without * were called inactive; i = inactive; ? = inconclusive; . = not tested or not shown; [ ] = another dose, or the depositor's remark. Shown are actives, neighbours in structure and some others; about 21% of the full set was active somewhere. Unless noted, the call rests on the fitted dose curve; in most records, active means well fitted curve in the direction sought with a large enough effect; inconclusive means small, poorly fitted or top-dose-only effect, or another doubt; inactive means no such curve, though single readings can be large; an effect the other way counts as inactive or inconclusive.

SMILES	Giardia FBPA inh	Pf growth 48h	Cycloheximide cs	Shiga inhibitor	NS1 function inh	Pf growth 96h
Cc1cccc(C(=O)NN/C=C/C(=O)c2ccccc2)c1	-18.7%	-15.3%	31.4*	56.2*	26.1%	109.9%
COc1ccc(/C(O)=C2/C(=O)C(=O)N(CCN3CCOCC3)C2c2ccccn2)cc1OC (stereo not given)	?	3.9%	25.1*	64.4*	8.4%	2.1%
Cc1ccc2[nH]c(CN3CCC(CO)(CC4CCCCO4)CC3)c(C)c2c1 (stereo not given)	-0.4%	9.28µM*	-3.4	-1.6	-3.5%	?
CCCn1c(N)c(C(=O)CSc2nc3ccccc3s2)c(=O)[nH]c1=O	-2.7%	?	15.4	60.9*	.	?
O=C(Oc1ccccc1C(=O)Oc1ccccc1)c1ccco1	-3.1%	.	10.3	41.6	4.1%	-3.0%
COc1ccc(NC(=O)C(CC(=O)O)Cc2ccccc2)cc1 (stereo not given)	16.1%	3.7%	-3.5	3.3	-6.6%	7.38µM*
Cc1cc(C)n(-c2ccc(C(=O)C(C#N)c3nc4ccccc4n3C)cc2)n1 (stereo not given)	5.0%	18.2%	-2.7	9.8	-0.5%	9.28µM*
O=C(c1ccc(OCC2CCCO2)cc1)N1CCc2ccccc2C1 (stereo not given)	2.6%	2.5%	29.8*	56.3*	.	41.0%
COc1cccc(C(C)NC(=O)C2CCCC2)c1 (stereo not given)	6.6%	2.9%	-1.0	-1.3	15.7%	?
CC(C)[C@@H](CC(=O)N[C@@H]1CCCC[C@H]1C(=O)N[C@H](CC(=O)N[C@@H](CCC(=O)O)CC(=O)O)Cc1ccccc1)NC(=O)C[C@H](Cc1c[nH]c2ccccc12)NC(=O)[C@@H]1CNCC[C@H]1N	-27.1%	.	.	.	.	.
COC(=O)c1c(C)[nH]c(C(=O)C(C)OC(=O)c2c(C)noc2C)c1C (stereo not given)	.	?	.	.	.	4.15µM*
CCOC(=O)c1ccc(NC(=O)C2COc3ccccc3O2)cc1 (stereo not given)	4.7%	51.5%	-2.5	.	-51.0%	?
Cc1cc(C)n(-c2nc(N(C)C)nc(N3CCOCC3)n2)n1	-3.8%	.	-2.1	-15.4	0.9%	-9.2%
O=c1cc(CNCCCO)c2ccccc2[nH]1	-10.3%	-0.3%	-2.0	-18.7	?	3.7µM*
Cc1nnc(NC(=O)CSc2nccn2Cc2ccccc2)s1	.	11.5%	8.5	-1.2	-3.6%	-8.7%
O=C(c1cccc(Oc2ccccc2)c1)N1CCN(c2ccccn2)CC1	-0.1%	-15.4%	11.6	5.9	.	-0.4%
CCC[C@@H](O)c1cc2cc(OC)c(OC)cc2c(=O)o1	.	-0.1%	.	.	.	2.62µM*
COc1cc2ccccc2cc1C(=O)N1CCCC1	.	106.9%	-2.7	-16.1	-6.2%	-14.5%
COC(=O)c1c(NC(=O)c2ccccc2)sc2c1CC(C)(C)NC2(C)C	4.3%	48.6%	-2.2	6.8	0.2%	50.1%
COCCn1c(SCC(=O)c2c(N)n(C3CC3)c(=O)[nH]c2=O)nnc1-c1cccc(C)c1	.	8.28µM*	.	.	.	8.28µM*
O=C(CN1CCN(Cc2ccc3c(c2)OCO3)CC1)Nc1ccc2c(c1)OCO2	3.3%	3.9%	-1.6	-22.6	0.7%	.
CCCCc1nc2cc(C(=O)N3CCCC3)ccc2o1	.	61.0%	30.7*	67.5*	-6.0%	137.9%
CCCCCCCCCC(=O)Nc1cccnc1	1.7%	6.3%	-1.5	-10.7	-7.3%	30.8%
CC(=O)c1cccc(OCc2cc(C(=O)N(C)CCC3CCOCC3)no2)c1	7.7%	1.9%	41.5*	68.1*	?	4.4%
CCc1ccccc1N(C(=O)c1snc(C(N)=O)c1N)C(C(=O)NCC1CCCO1)c1ccc(OC)c(OC)c1 (stereo not given)	-3.2%	11.7µM*	-7.3	-4.5	0.6%	44.0%
SMILES	Giardia FBPA inh	Pf growth 48h	Cycloheximide cs	Shiga inhibitor	NS1 function inh	Pf growth 96h
O=C(/C=C/c1cccc([N+](=O)[O-])c1)NCCSCc1cccc(Cl)c1	0.4%	1.3%	-1.2	-4.5	-43.3%	14.3%
Cn1c(SCc2ccccc2)nnc1-c1c[nH]c2ccccc12	4.9%	-17.4%	20.6*	48.2*	-15.0%	-14.9%
CC1(C)Cc2c(cnn2-c2ccc(F)cc2)C(NC(=O)CCc2ccncc2)C1 (stereo not given)	0.6%	?	13.6	21.9	-11.8%	-13.0%
CCCn1c(=O)c2c(C(=O)OCC)cc(-c3ccco3)nc2n(CCC)c1=O	-0.1%	.	-2.2	-6.8	2.9%	1.47µM*
CC(=O)c1ccc[nH]1	3.8%	.	.	.	.	.
Cc1ccc(NC(=O)c2snc3c(=O)[nH]cnc23)cc1C	-2.5%	.	-3.5	-24.8	5.4%	-23.4%
C[n+]1c(-c2ccccc2)cc(-c2ccc(O)cc2)cc1-c1ccccc1	3.6%	?	-2.3	-3.0	.	2.08µM*
CCOc1cc(CNCCc2ccccc2F)ccc1OC	-10.4%	-25.4%	-2.5	-4.0	4.4%	?
CSc1nc2cc(C)nn2c(-c2ccccc2Cl)c1C#N	8.4%	38.7%	-1.4	-12.5	-0.2%	3.3%
CSc1cc2c(cc1C(F)(F)F)N(C(=O)Nc1cccnc1)CC2	3.2%	.	-2.8	-3.8	.	.
COc1cc(/C=C/c2ccc3cccc(O)c3n2)cc(Cl)c1OC	-10.7%	-5.2%[0.00184 µM]	52.2*	126.8*	-2.6%	3.7µM*
Cc1ccc(Cn2c(C)c3cnn(CC(=O)NC4CCCC4)c(=O)c3c2C)cc1	-2.4%	1.3%	10.1*	30.0*	26.6%	9.28µM*
c1ccc(CNCCNCc2ccccc2)cc1	5.0%	-6.8%	-3.7	-4.3	.	?
COc1ccc(C(=O)Nn2c(C)nc3ccccc3c2=O)c(OC)c1	1.2%	21.7%	3.9	-2.6	-2.1%	1.17µM*
Cc1cc(NC(=O)CCC(=O)N(c2ccccc2C)C(C(=O)NC2CCCC2)c2ccccc2)no1 (stereo not given)	7.7%	?	-2.1	-1.1	16.2%	-67.9%
O=C(N/N=C/c1c(F)cccc1Cl)C(=O)N1CCCCCC1	.	-0.9%	1.4	-11.8	-1.7%	12.8%
N#Cc1ccccc1S(=O)(=O)N1CCN(c2nc(-c3cccnc3)nc3ccccc23)CC1	.	9.28µM*	.	.	.	4.65µM*
O=Cc1ccccc1-c1cn(CCCOCc2ccccc2)nn1	11.1%	-0.5%	-2.3	-5.8	-32.7%	-17.4%
Cc1ccc(NC(=O)C(C)N2CCc3ccccc3C2)cc1 (stereo not given)	.	23.1%	-2.4	5.1	0.6%	28.2%
C(=C/c1ccccc1)/CN1CCN(C(c2ccccc2)c2ccccc2)CC1	1.7%[21.7 µM]	?	.	.	.	7.21µM*
O=C(O)CSc1nnnn1-c1ccc2c(c1)OCCO2	?	.	-2.9	-6.4	11.1%	11.4%
Cc1noc(C)c1C(=O)Nc1nc2ccc(F)cc2s1	.	i	.	.	.	i
Cc1cccc(NC(=O)C2COc3ccccc3O2)c1 (stereo not given)	3.5%	43.7%	42.9*	72.1*	-5.2%	77.5%
CCN(CC)c1ccc(N2C(=O)CSC2=S)cc1	2.3%	?	-1.8	-3.6	-0.2%	?
Cc1nnc(SC(C)C(=O)NC2CCCCC2)s1 (stereo not given)	.	-23.8%	.	.	.	-0.4%
